# Shown are actives, neighbours in structure and some others; about 3.9% of the full set was active somewhere.
# HepG2 viability = counter-screen for TGF-b inhibitors: cytotoxicity in HepG2 cells; HepG2 CAGA-GFP viability, ATP luminescence, 18 h; Potency, µM (top dose mostly 46.1 µM), inactives show top-dose activity change, negative = cytotoxicity, usual class: cytotoxic; actives 0.76% (n = 410,000)
#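 CellTiter-Glo luminescence gave cytotoxicity after 18 hours at 37 degrees C. The cells were HepG2 CAGA-GFP in 1% FBS DMEM, stimulated with 500 pg/mL TGF-beta after compound addition. %Activity was normalised to no-cell wells (complete cell-killing) and DMSO (no toxicity), and curves were fitted and classified.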
# ATXN2 expr inh = ATXN2 expression inhibition; HEK-293 ATXN2-luciferase reporter, luminescence, 24 h; actives 0.72% (n = 360,000); Potency, µM (highest dose often 57 µM), inactives show at the highest dose activity change, negative = inhibition, actives largely listed as inhibitors; also: % is scaled to controls: 0 for no effect and ±100 for the full control effect; nearly all actives have a fitted effect of over 55% in size
#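 qHTS (up to 57 uM final) was run with 24 h compound exposure of reporter cells at 37 °C. Each well was multiplexed: SteadyGlo luminescence measured ATXN2-luciferase expression after a fluorogenic Gly-Phe-AFC viability readout (25 uM final).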
# ATXN viability = reduces viability in counter-screen for ATXN expression inhibitors; actives 0.49% (n = 400,000); Potency, µM (doses to about 56.7 µM), hits mostly cytotoxic; S2 cells (HEK-293 line with an ATXN2-luciferase reporter) viability, CellTiter-Fluor protease fluorescence, 24 h; also: nearly all actives have a fitted effect of over 40% in size
# HT1080NT lethal = kills 2HG-producing HT-1080-NT fibrosarcoma cells; Potency, µM (series often up to 46.1 µM), for inactives: top-dose activity, negative = less viability, hits mostly cytotoxic; AID 686970; actives 1.6% (n = 360,000); HT-1080-NT fibrosarcoma viability, CellTiter-Glo ATP luminescence, 48 h;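 also: NT is the 2HG producing partner of a matched IDH1 knockdown line; 0% = DMSO-treated cells and -100% = media-only wells without cells; nearly all actives have a fitted effect of over 55% in size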
#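 Read-out is CellTiter-Glo luminescence after 10 minutes at room temperature, following 48 hours' compound treatment of HT-1080-NT cells (750 cells/well, RPMI, 5% FBS, 37 degrees C).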
# TGFb SMAD3 inh = blocks TGF-b signaling; Potency, µM (doses to about 46.1 µM), without a hit: at the highest dose activity, negative = inhibition, actives largely listed as inhibitors; AID 588855; HepG2 CAGA-GFP TGF-b/SMAD3 reporter, GFP fluorescence, 18 h; TGF-beta stimulated, 500 pg/mL final; actives 1.2% (n = 410,000); also: % is scaled to controls: 0 for no effect and ±100 for the full control effect; nearly all actives have a fitted effect of over 65% in size
#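 Inhibition of TGF-beta-driven CAGA-GFP reporter expression in HEPG2 cells is measured by cellular GFP fluorescence after 18 h stimulation with 500 pg/mL recombinant TGF-beta in 1% FBS medium at 37 degrees C.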
# HT1080 IDH1KD tx = kills HT-1080 cells with IDH1 knockdown; AID 686971; HT-1080 IDH1 knockdown viability, ATP luminescence, 48 h; Potency, µM (highest dose often 46.1 µM), inactives show at the top dose activity, negative = toxicity, hits mostly cytotoxic; actives 2% (n = 360,000);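 also: 0% = DMSO wells and -100% = cell-free medium wells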
#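 % activity derives from luminescence (CellTiter-Glo), normalised to DMSO and no-cell wells. HT-1080-IDH1KD cells, 750/well, had 48 h compound exposure at 37 °C.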
# The depositor's hits bear a star; i = inactive; u = inconclusive; x = not tested or not shown; ! = not confirmed by another sample; [ ] = dose if it differs, or a comment. Calls follow the shape of the dose curve; as a rule, active = well fitted curve in the direction sought with a large enough effect; inconclusive = small, poorly fitted or top-dose-only effect, or another doubt; inactive = no such curve, though single readings can be large; an effect the other way counts as inactive or inconclusive. Potency is read from the fitted curve at half-maximal effect.
SMILES,HepG2 viability,ATXN2 expr inh,ATXN viability,HT1080NT lethal,TGFb SMAD3 inh,HT1080 IDH1KD tx
O=C(NCCc1ccccc1)c1cc(-c2cccc(Cl)c2)on1,-14.2%,3.5%,i,x,2.7%,x
COc1ccc(N(C)C(=O)Nc2ccc3nsnc3c2)cc1,-0.3%,1.5%,i,0.3%,3.4%,-2.8%
Cc1cc2nc(-c3ccco3)c(Cc3cccc(Cl)c3)n2c(C)c1Br,x,u,u,29.1µM*,x,20.6µM*
Cc1ccc(SCc2nc(-c3ccc(C(=O)Nc4cc(C)ccc4C)cc3)oc2C)cc1,-0.7%,x,x,x,9.5%,x
CCN(CC)C1CCN(C(=O)c2cnn(-c3nccc(-c4ccccc4OC)n3)c2-c2ccco2)C1 (stereo unspecified),x,x,i,x,x,x
CCc1ccc(NC(=S)/N=C(\N)Nc2nc(C)c3cc(CC)ccc3n2)cc1,-4.4%,-24.8%,u,u,u,10.3µM*
CCOc1ccc(NC(=O)C2CCN(C(=O)N3CC(C)Oc4ccc(Cl)cc43)CC2)cc1 (stereo unspecified),-20.7%,x,x,x,u,x
Cc1ccc(NC(=S)NNC(C)(C)C)cc1,-37.2%,9.6%,i,u,-82.0%,18.4µM*
C#CCOc1ccc(C2C3=C(COC3=O)Nc3cc4c(cc32)OCO4)cc1OC (stereo unspecified),1.8%,-25.9%,i,0.0461µM*,u,0.092µM*
CCN1CCN(C(=O)N[C@H](C(=O)N[C@@H]2C(=O)N3C(C(=O)O)=C(CSc4nnnn4C)CS[C@@H]23)c2ccc(O)cc2)C(=O)C1=O,x,7.9%[18.9 µM],i,x,x,x
CC(=O)c1ccc(Nc2nc(C(N)Cc3ccc(N)cc3)cs2)cc1 (stereo unspecified),-26.2%,-1.7%,i,-7.1%,2.8%,0.0%
O=C(NCCN1CCN(c2ccccc2)CC1)Nc1cccc(Cl)c1,-8.9%,0.3%,i,20.6µM*,42.3%,18.4µM*
CN(C)CCCn1c(SCC(=O)N2c3ccccc3Sc3ccccc32)nc2ccccc2c1=O,10µM*,28.2µM*,25.1µM*,18.4µM*,-21.3%,u
CCN1C(=NCCCCO)N[C@@H](c2cccc(F)c2)C(C(=O)OC)=C1C,-19.2%,-9.6%,i,-6.5%,-8.6%,2.7%
COc1ccc(O)c(/C=N/Nc2nc(C)cc(-c3ccccc3)n2)c1,-43.4%,-38.0%,u,u,u,u
N#Cc1ccc(-c2csc(NNC(=O)c3ccc(Br)cc3)n2)cc1,-39.8%,u,u,8.2µM*,u,5.17µM*
CCOCc1nc(N)nc(N)c1-c1cccc(Cl)c1,11.2µM*,x,i,u,0.2%,u
COc1cc(C(=O)NCc2ccc3c(c2)CCN3C(=O)c2ccc(Cl)cc2)cc(OC)c1OC,-28.5%,x,x,x,u,x
N#CCC(=O)N1CCN(Cc2ccc3c(c2)OCO3)CC1,1.58µM*,x,i,-6.3%,-15.0%,-0.1%
CCc1ccccc1Nc1nc(N)nc(COC(=O)c2cccn2C)n1,-33.1%,49.2%,i,u,4.9%,6.31µM*
Cc1ccc(NC(=O)c2cc(NC(=O)c3ccco3)ccc2N2CCOCC2)cc1,-17.5%,-11.5%,i,-2.1%,0.0%,-9.7%
CCN(CC)CCC(=O)N1c2ccccc2Sc2ccc(Cl)cc21,-27.1%,-3.2%,i,u,u,20.6µM*
CCOc1ccc(Nc2c(S(=O)(=O)c3ccccc3)cnc3ccc(F)cc23)cc1,-23.3%,u,i,x,u,x
C(=C\c1ccc2ccccc2n1)/c1ccccc1,10µM*!,x,i,u,u,u
COc1c(Cl)cc(C(=O)N(Cc2ccc(C)o2)C2CCS(=O)(=O)C2)cc1Cl (stereo unspecified),-21.3%,6.5%,i,x,-21.3%,x
SMILES,HepG2 viability,ATXN2 expr inh,ATXN viability,HT1080NT lethal,TGFb SMAD3 inh,HT1080 IDH1KD tx
Oc1ccccc1Nc1nc(NCc2ccccc2)c2ccccc2n1,-40.3%,u,i,u,11.2µM*,u
COc1cc(C(=O)Oc2cccc(/C=N/NC(=O)c3cccnc3)c2)cc(OC)c1OC,-2.6%,2.5%,i,u,3.4%,18.4µM*
COC(=O)c1c(OCc2ccccn2)cc(=O)n2c1CCN(Cc1cccc(C(F)(F)F)c1)CC2,x,x,i,x,x,x
COc1cccc(-c2cc(NC=O)c3ncc(-c4cccc(C(=O)NCCN(C)C)c4)n3c2)c1,-39.5%,-5.8%,i,23.1µM*,u,20.6µM*
COc1ccc(NC(=O)c2cc(=O)c3ccc(C)c(C)c3o2)cc1Cl,3.8%,-3.8%,i,x,-14.2%,x
COC(=O)N/N=C/c1cn(Cc2ccccc2F)c2ccccc12,-23.7%,-17.5%,i,-17.3%,u,-27.2%
Cc1cc(NC(=O)c2ccccc2NS(=O)(=O)c2c(C)c(C)cc(C)c2C)no1,-20.7%,-2.0%,i,-8.7%,u,8.8%[9.24 µM]
COc1ccccc1CNS(=O)(=O)c1ccc(-c2cc(C)no2)cc1,-14.2%,x,i,4.11µM*,u,2.06µM*
O=C(Nc1cccc(S(=O)(=O)N2CCCCC2)c1)c1ccccc1NS(=O)(=O)c1ccc(F)cc1,-9.9%,-15.8%,i,u,u,23.1µM*
O=C1c2ccccc2-c2onc3ccc(NCc4ccco4)c1c23,0.4%,u,14.1µM*,-21.0%,-19.8%,u
CCC(=O)Nc1cccc(C(=O)/C=C/c2ccc(F)cc2)c1,14.1µM*,u,u,-29.7%,20µM*,u
O=C(CN1CCN(Cc2ccccc2)CC1)N/N=C/c1ccccc1F,-0.5%,-7.8%,i,-0.5%,27.5%,-0.6%
CCOC(=O)c1c(C)n(-c2ccccc2)c2ccc(OC(=O)c3cccc(Cl)c3)cc12,-5.1%,-1.1%,i,x,-15.4%,x
CCOc1ccc(-n2nc(CO)c(C(=O)NCC(C)O)n2)cc1 (stereo unspecified),11.7%,x,x,x,0.3%,x
O=C(Nc1ccc(Cl)cc1)Nc1cccc(C(=O)O)c1,-3.5%,8.91µM*,i,5.1%,0.6%,-1.7%
O=c1[nH]c(/C=C/c2ccccc2OC(F)F)nc2c1cnn2-c1ccccc1,-9.9%,-16.3%,i,18.4µM*,-1.3%,u
Cc1ccc2nc3c(c(Nc4cccc(O)c4)c2c1)CCC3,-18.6%,-20.9%,u,18.4µM*,u,u
CCC(Sc1nc2nccnc2c(=O)n1Cc1ccc(C)cc1)C(=O)NC1CCCCC1 (stereo unspecified),-24.1%,x,x,x,-9.3%,x

# Compound activity: PubChem BioAssay, National Center for Advancing Translational Sciences (NCATS)
